The values that follow come from PubChem BioAssay (NCI).

A short description of this test: NCI Yeast Anticancer Drug Screen. Data for the mlh1 rad18 strain (AID 175). The conditions noted are these: S. cerevisiae mlh1 rad18 strain growth inhibition, hits give high values. How it is done: Growth inhibition of yeast strains with defined genetic alterations is measured as a screen for potential anti-cancer activity. Selected strains with alterations in DNA damage repair or cell cycle control were exposed to compounds and growth inhibition was measured relative to vehicle treated controls. The strain used in this assay is mlh1 rad18

The mark [1] stands for this setting: at 5.0 µM (retest, dose inferred, filed as 0.5).
Setting [2] is: at 50.0 µM (retest, dose inferred, filed as 5.0).

About 79,000 compounds went through this panel and 15% of them were active in at least one assay; those are over-represented in the sample as a whole. Unmarked numbers belong to inactive results. Active and inactive are the calls of the source. Rule as the data show it: active = growth inhibition above about 70%; inactive = the rest.

For `O=C(O)c1ccc2cc(Cl)c3ccccc3c2c1`, the growth inhibition is 58% under setting [1], 93% (active) under setting [2] and 94.8% (active) (at 50.0 µM).

Consider `COc1ccc(N=c2cc(-c3ccccc3)oc3ccccc23)cc1`, for which the growth inhibition under setting [1] was -2%, the growth inhibition under setting [2] was 26% and the growth inhibition (at 50.0 µM) was 76.2% (active).

For `CC1=COC2=C(C)C(=O)C(=O)c3c(C)ccc1c32`, the growth inhibition was 5% under setting [1], 71% (active) under setting [2] and 80% (active) (at 50.0 µM).

Turning to `O=C(O)c1c2ccc(Cl)cc2nc2[nH]c(=O)[nH]c(=O)c12`, the growth inhibition by setting is: under setting [1], 45%; under setting [2], 54%; (at 50.0 µM) 31.7%.

Regarding `O=C1NC(c2cccc(OCc3ccccc3)c2)Nc2ccccc21` (configuration not stated), the growth inhibition reads like this: under setting [1], 36%; under setting [2], 71% (active); (at 50.0 µM) 65.2%.

Take `COC(=O)c1cnc(Cl)c([N+](=O)[O-])c1`: the growth inhibition reads like this: under setting [1], 72% (active); under setting [2], 98% (active); (at 50.0 µM) 98.5% (active).

For `CC(=O)/C=C/c1cccc([N+](=O)[O-])c1`, the growth inhibition is 12% under setting [1], 94% (active) under setting [2] and 81.7% (active) (at 50.0 µM).

As to `C=COC(=O)N[C@H]1CCc2cc(OC)c(OC)c(OC)c2-c2ccc(SC)c(=O)cc21`, the growth inhibition under setting [1] is -8%, the growth inhibition under setting [2] was 30% and the growth inhibition (at 50.0 µM) is 29.1%.

As for `NC(=S)N1N=C2c3ccccc3CC[C@H]2[C@@H]1c1ccc(Cl)cc1`, the growth inhibition runs as follows: under setting [1], 7%; under setting [2], 93% (active); (at 50.0 µM) 80.2% (active).

Regarding `COc1ccc2cc3c4cc5c(cc4cc[n+]3cc2c1OC)OCO5`, the growth inhibition reads like this: under setting [1], 63%; under setting [2], 97% (active); (at 50.0 µM) 97% (active).

For `CC(=O)NC(c1nc2cc(C)c(C)cc2[nH]1)c1nc2cc(C)c(C)cc2[nH]1`, the growth inhibition is, setting by setting: under setting [1], 35%; under setting [2], 95% (active); (at 50.0 µM) 37.6%.

As for `O=C1c2ccccc2C(=O)c2c(O)c(NCCNCCO)cc(O)c21`, the growth inhibition was 58% under setting [1], 95% (active) under setting [2] and 90.3% (active) (at 50.0 µM).

In the case of `O=C1/C(=C/c2ccc(Cl)c(Cl)c2)CNC/C1=C\c1ccc(Cl)c(Cl)c1`, the growth inhibition reads like this: under setting [1], 6%; under setting [2], 86% (active); (at 50.0 µM) 90.3% (active).

With `CC(C)C(c1ccccc1)c1ccccc1`, the growth inhibition was -113% under setting [1], -101% under setting [2] and 29.2% (at 50.0 µM).
